According to PubChem BioAssay AID651812 (National Center for Advancing Translational Sciences (NCATS), 2012):
The whole screen tested about 2,100 compounds, of which about 650 (31%) were called active. Another 16% or so got no clear call; they are omitted. Calls follow the shape of the dose curve; as a rule, active = well fitted inhibition curve with a large enough effect; inconclusive = small, poorly fitted or top-dose-only effect; inactive = flat fitted curve, though single readings scatter. The list shows a part of the results.

Assay: qHTS for inhibitors of Vif-A3G interactions: Cherry picks; also: nearly all actives have a fitted effect of over 80% in size; as to activity, negative = fluorescence increase: % of control where 0% means no effect
Conditions: HeLa A3G-eYFP + Vif (tagged APOBEC3G with the HIV-1 protein that degrades it), 24 h; Potency: eYFP fluorescence increase; series mostly up to 36.9 µM; activity, negative = fluorescence increase: at the top concentration
How it was run: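 HeLa cells stably expressing A3G-eYFP and Vif, cultured overnight then exposed to compounds at several concentrations for 24 hours at 37 C, 5% CO2; cellular yellow fluorescence (488 nm ex, 500-530 nm em) imaged on Acumen, MG132 positive control.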
Potency is read from the fitted curve at half-maximal effect.

Potency, active:
CC1=CN2C(=N)/C(=C/c3ccc([N+](=O)[O-])o3)C(=O)N=C2S1 9.94 µM
CN(C)c1ccc(/C=C/C(=O)c2c(O)c3ccccc3oc2=O)cc1 1.46 µM
Cc1ccc2nc(/C(C#N)=C/c3ccc(-c4ccc(F)cc4F)o3)[nH]c2c1 23.1 µM
CC1CCN(c2ccc3c(c2)S(=O)(=O)c2cccc(C(=O)NCc4cccc(F)c4)c2C3=O)CC1 14 µM
Cn1cccc1/C=C1\SC(=O)N(c2ccc(O)cc2)C1=O 20.6 µM
COc1cc(/C=C(\C#N)c2nc3ccc(C)cc3[nH]2)ccc1OC(C)C 20.6 µM
ClCc1nc2ccccc2n1Cc1ccccc1 16.4 µM
CCN1C(=O)/C(=C/c2ccc(N3CCCC3)cc2)NC1=S 10.3 µM
O=C(Nc1cc(Cl)ccc1-n1cncn1)c1ccc([N+](=O)[O-])s1 15.8 µM
CN(C)c1ccc(/C=C(\C#N)c2nc3ccccc3c(=O)[nH]2)cc1 0.58 µM
O=C1CSC(=S)N1Cc1cccnc1 16.4 µM
CCCN1CCc2c(sc(NC(=O)c3ccc(S(=O)(=O)N(C)c4ccccc4)cc3)c2C(N)=O)C1 16.4 µM
C[C@]12CCC[C@H](O1)c1c(cc3c(c1O)C(=O)c1c(O)cc(O)cc1C3=O)O2 13 µM
O=C1S/C(=C\c2ccc(N3CCOCC3)o2)C(=O)N1c1ccccc1 2.8 µM
O=C(NCc1ccccc1C(F)(F)F)c1cccc2c1C(=O)c1ccc(N3CCC(N4CCCCC4)CC3)cc1S2(=O)=O 20.6 µM
CN1C(=S)N(c2cccnc2)C(=O)/C1=C\c1ccc(N(C)C)cc1 15.8 µM
COc1cc(/C=C(\C#N)c2nc3ccccc3[nH]2)cc(Cl)c1OCc1ccccc1Cl 18.4 µM
Cn1c(N)c(-c2ccccc2)c2ccc([N+](=O)[O-])cc2c1=O 15.8 µM
C(=C\c1c[nH]c2ccccc12)/c1nccc2ccccc12 14.6 µM

activity, negative = fluorescence increase, inactive:
O=C1c2cccc3c(N4CCCCC4)ccc(c23)C(=O)N1c1cccc(O)c1 -14.5% [at 46.1 µM]
N#Cc1ccc(-c2ccco2)nc1SCc1ccccc1 -4.02%
O=C1/C(=C/c2ccc(O)cc2)SC(=S)N1CC1CCCO1 (stereo not given) 2.84% [at 46.1 µM]
Cc1cc(-n2c(C)cc(C(=O)CCl)c2C)no1 -5.58%
O=C(N/N=C/c1ccc2c(c1)OCO2)c1cc(-c2ccncc2)nc2ccccc12 -7.14%
COc1ccc(C2=NOC(C(=O)NCc3cccs3)C2)cc1OC (stereo not given) -1.9%
CNC(=O)C(Sc1nc(C)nc2c1oc1ccccc12)C(C)=O (stereo not given) -5.85%
CCOC(=O)N1CCN(C(=O)c2cc(-c3ccc(OCC)cc3)nc3ccccc23)CC1 0.415%
COc1ccc(-n2nnnc2-c2cccc(OC)c2)cc1 -9.47%
COc1ccc(C)c(Cn2c(-c3nonc3N)nc3ccccc32)c1 -6.51%
COc1cc(/C=N/NC(=O)c2cc(-c3c(C)nn(-c4ccccc4)c3C)n[nH]2)ccc1O -8.18%
Cc1ccc(Cn2c(SCc3ccc(C(=O)NC4CCCC4)cc3)nc3ccncc32)cc1 3.2% [at 46.1 µM]
COc1cccc(N2CCN(Cc3nc4scc(-c5ccccc5)c4c(=O)[nH]3)CC2)c1 -19.9%
CCN(CC(=O)Nc1ccccc1-c1ccccc1)Cc1nc2ccccc2c(=O)[nH]1 -5.74%
O=c1[nH]c(-c2cccnc2)nc2sc(-c3ccccc3)cc12 0.0358%
Cc1cccc(CS(=O)(=O)c2ncc(Cl)c(C(=O)Nc3c(C)cccc3C)n2)c1 1.87%
CCOc1cc(Br)cc(/C=C2\SC(=Nc3ccccc3)NC2=O)c1O -2.38%
COc1ccc(C(=O)/C=C2/c3ccccc3CC(C)(C)N2C)cc1 -5.1%
CC(=O)Nc1ccc2nc(NC(=O)c3ccc([N+](=O)[O-])o3)sc2c1 1.09%
CC(/C=N/NC(=O)c1cc(-c2ccc3ccccc3c2)n[nH]1)=C\c1ccco1 -19.6%
O=C1N/C(=C\c2ccccc2)c2ccccc21 -6.2%
Cc1oc(C)c2c(=O)ccc3c(c12)OC(N)=C(C#N)C3c1ccc(F)cc1 (stereo not given) -17.8% [at 46.1 µM]
O=C(Nc1nc(NC(=O)c2ccco2)n(-c2ccccc2)n1)c1ccccc1 -8.62%
O=C(Nc1ccc(Cl)cc1)Nc1ccon1 -6.36%
COCCCNc1nc2ccccc2nc1NS(=O)(=O)c1ccccc1 10.7% [at 46.1 µM]
COc1ccc(OCCCC(=O)N2CCN(S(=O)(=O)c3cccc(F)c3)CC2)cc1 13.5% [at 46.1 µM]
O=[N+]([O-])c1cc(Cl)c2cccnc2c1O -10.9% [at 46.1 µM]
O=C(NC(=S)Nc1ccccc1N1CCCCC1)c1ccccc1 13.5% [at 46.1 µM]
O=C(NC1CCCC(C(F)(F)F)C1)c1ccc([N+](=O)[O-])o1 (stereo not given) -6.86%
CCC(=O)NC(=S)Nc1cccc(Cl)c1N1CCCC1 -1.38% [at 46.1 µM]
COc1ccc(C(=S)N2CCN(c3cccc(Cl)c3)CC2)c(OC)c1 0.538%
